Test [1] can be described thus: qHTS assay to identify small molecule antagonists of the estrogen related receptor (ERR) signaling pathway from Tox21 library - cell viability counter screen (AID 1224834). Further: nearly all actives have a fitted effect of over 30% in size. Further: potency means the concentration at half of the fitted maximal effect. The gist of the method:
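ERR reporter cells, 2,000 per well, rested 6 h, then exposed to compound in DMSO for 17.5 hours at 37 C. Viability read as fluorescence after 30 min with CellTiter-Fluor.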

For test [2], the target named is Luciferin 4-monooxygenase (Photinus pyralis) (UniProt P08659). Put plainly: qHTS assay to identify small molecule inhibitors of firefly luciferase (AID 1224835). Further: nearly all actives have a fitted effect of over 25% in size. Further: potency means the concentration at half of the fitted maximal effect. Put shortly:
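Biochemical qHTS: compounds run as interplate titrations against purified firefly enzyme, with D-luciferin and ATP each at its KM concentration. Light output recorded by CCD imaging.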
(In general: In qHTS, concentration-response curves come from the screen itself.)

Test [3] can be described thus: qHTS assay to identify small molecule agonists of the constitutive androstane receptor (CAR) signaling pathway - cell viability counter screen (AID 1224836). Further: nearly all actives have a fitted effect of over 45% in size. Further: potency means the concentration at half of the fitted maximal effect. Put shortly:
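HepG2 cells stably carrying hCAR and a CYP2B6-2.2kb reporter were plated 4 h, then given compounds at 15 concentrations plus PK11195 (final 0.75 uM). After 23 h at 37 C, viability was read by CellTiter-Fluor fluorescence.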

Test [4] in a line: qHTS assay to identify small molecule antagonists of the constitutive androstane receptor (CAR) signaling pathway - cell viability counter screen (AID 1224837). Further: nearly all actives have a fitted effect of over 45% in size. Further: potency means the concentration at half of the fitted maximal effect. The gist of the method:
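HepG2 cells stably carrying hCAR and CYP2B6-2.2kb reporter, stimulated with 50 nM CITCO and compounds at 15 concentrations for 23 h at 37 C. Viability measured by CellTiter-Fluor fluorescence.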

In test [5] the target is Nuclear receptor subfamily 1 group I member 3 (Homo sapiens) (UniProt Q14994). Put plainly: qHTS assay to identify small molecule antagonists of the constitutive androstane receptor (CAR) signaling pathway (AID 1224838). Further: nearly all actives have a fitted effect of over 40% in size. Further: potency means the concentration at half of the fitted maximal effect. Put shortly: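 HepG2 cells stably carrying hCAR and a CYP2B6-2.2kb luciferase reporter, seeded 4 hrs before compound (15 concentrations). Stimulated with 50 nM CITCO for 24 hr at 37 C. ONE-Glo luminescence read after 30 min at room temperature.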

Test [6] has the same target. Put plainly: qHTS assay to identify small molecule agonists of the constitutive androstane receptor (CAR) signaling pathway (AID 1224839). Further: nearly all actives have a fitted effect of over 15% in size. Further: potency means the concentration at half of the fitted maximal effect. The gist of the method:
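HepG2 cells stably expressing hCAR and a CYP2B6-2.2kb luciferase reporter were treated with compounds at 15 concentrations plus 0.75 uM PK11195 (final) for 24 h at 37 C; luminescence was read after ONE-Glo addition.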

Test [7] in a line: qHTS assay to identify small molecule antagonists of the estrogen related receptor signaling pathway with the pleiotropic PPARgamma coactivator (PGC) from Tox21 10K library - cell viability counter screen (AID 1224840; active means well fitted cell-killing curve with a large enough effect in the repeat runs, not every such curve was filed as active; further: nearly all actives have a fitted effect of over 40% in size; further: potency means the concentration at half of the fitted maximal effect). Put shortly:
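PGC/ERR cells (2,000/well) plated 6 h, then compound-treated for 17.5 h at 37 C. Viability measured by CellTiter-Fluor fluorescence after 30 min at 37 C, multiplexed with the pathway assay.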

Test [8] can be described thus: qHTS assay to identify small molecule antagonists of the estrogen related receptor signaling pathway with the pleiotropic PPARgamma coactivator (PGC) from Tox21 10K library (AID 1224841; call rule not given here; further: actives are mostly falling curves and most rising ones were filed inactive; nearly all actives have a fitted effect of over 50% in size; further: potency means the concentration at half of the fitted maximal effect). The gist of the method:
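PGC/ERR cell line, 2,000 cells/well, pre-incubated 6 hours at 37 C, then exposed to compounds for 18 hours at 37 C; luciferase read with One-Glo luminescence after 30 min at room temperature.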

Test [9] is described as follows: qHTS assay to identify small molecule agonists of the estrogen related receptor signaling pathway with the pleiotropic PPARgamma coactivator (PGC) from Tox21 10K library (AID 1224842). Further: nearly all actives have a fitted effect of over 15% in size. The gist of the method: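 PGC/ERR reporter cell line, 2,000 cells per well, incubated 6 h at 37 C before 23 nL compound in DMSO was added. After 18 h at 37 C, One-Glo luminescence read following 30 min at room temperature.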

The target of test [10] is Thyrotropin receptor (Homo sapiens) (UniProt P16473). Description: qHTS assay to identify small molecule agonists of the thyroid stimulating hormone receptor (TSHR) signaling pathway (AID 1224843; calls by dose curve; further: nearly all actives have a fitted effect of over 45% in size; further: potency means the concentration at half of the fitted maximal effect). Put shortly:
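TSHR-HEK293 cells in agonist mode, 30 min room-temperature step, then cAMP measured by competitive HTRF (cAMP-d2 with anti-cAMP cryptate) after 1 h at room temperature. Tested at 15 concentrations in triplicate.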

Here are results for 28 compounds from PubChem BioAssay (Tox21).

Where “and” joins values, the source holds several entries; their conditions need not be identical. Equal entries are not always repeated. Records with an inconclusive call do not appear. Where a structure was tested more than once in an assay, its records may differ in their call. Calls of active or inactive are those of the source. Unless noted, the call rests on the fitted dose curve; in most records, active means well fitted curve in the direction sought with a large enough effect in the repeat runs; inconclusive means weak or mixed curves; inactive means no such curve, though single readings can be large; an effect the other way counts as inactive or inconclusive.

Sequence of Luciferin 4-monooxygenase (Photinus pyralis) (P08659 whole entry, looked up): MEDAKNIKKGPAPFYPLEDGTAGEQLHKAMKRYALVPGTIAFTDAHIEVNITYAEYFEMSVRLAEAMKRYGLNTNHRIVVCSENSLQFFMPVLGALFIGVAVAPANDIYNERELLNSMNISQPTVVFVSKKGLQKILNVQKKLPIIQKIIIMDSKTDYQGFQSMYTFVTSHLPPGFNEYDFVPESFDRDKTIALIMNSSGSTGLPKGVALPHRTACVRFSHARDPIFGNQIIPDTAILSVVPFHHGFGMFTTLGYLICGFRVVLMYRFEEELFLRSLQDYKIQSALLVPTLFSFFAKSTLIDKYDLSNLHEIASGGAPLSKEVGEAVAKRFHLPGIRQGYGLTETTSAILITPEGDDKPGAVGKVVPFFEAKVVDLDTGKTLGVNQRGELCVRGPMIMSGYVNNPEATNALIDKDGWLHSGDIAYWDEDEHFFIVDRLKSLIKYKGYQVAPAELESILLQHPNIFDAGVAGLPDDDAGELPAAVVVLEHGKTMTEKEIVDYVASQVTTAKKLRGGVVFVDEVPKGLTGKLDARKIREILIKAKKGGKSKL
Sequence of Nuclear receptor subfamily 1 group I member 3 (Homo sapiens) (Q14994 whole entry, looked up): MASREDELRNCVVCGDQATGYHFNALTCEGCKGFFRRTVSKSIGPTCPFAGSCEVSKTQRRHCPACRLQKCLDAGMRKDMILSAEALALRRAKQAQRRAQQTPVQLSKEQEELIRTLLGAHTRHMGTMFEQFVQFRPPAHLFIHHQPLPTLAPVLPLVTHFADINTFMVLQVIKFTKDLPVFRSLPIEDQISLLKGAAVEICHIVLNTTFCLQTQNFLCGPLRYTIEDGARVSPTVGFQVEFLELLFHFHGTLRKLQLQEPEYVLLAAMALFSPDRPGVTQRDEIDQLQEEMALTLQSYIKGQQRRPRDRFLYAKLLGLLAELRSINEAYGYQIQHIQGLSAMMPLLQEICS
Sequence of Thyrotropin receptor (Homo sapiens) (P16473 whole entry, looked up): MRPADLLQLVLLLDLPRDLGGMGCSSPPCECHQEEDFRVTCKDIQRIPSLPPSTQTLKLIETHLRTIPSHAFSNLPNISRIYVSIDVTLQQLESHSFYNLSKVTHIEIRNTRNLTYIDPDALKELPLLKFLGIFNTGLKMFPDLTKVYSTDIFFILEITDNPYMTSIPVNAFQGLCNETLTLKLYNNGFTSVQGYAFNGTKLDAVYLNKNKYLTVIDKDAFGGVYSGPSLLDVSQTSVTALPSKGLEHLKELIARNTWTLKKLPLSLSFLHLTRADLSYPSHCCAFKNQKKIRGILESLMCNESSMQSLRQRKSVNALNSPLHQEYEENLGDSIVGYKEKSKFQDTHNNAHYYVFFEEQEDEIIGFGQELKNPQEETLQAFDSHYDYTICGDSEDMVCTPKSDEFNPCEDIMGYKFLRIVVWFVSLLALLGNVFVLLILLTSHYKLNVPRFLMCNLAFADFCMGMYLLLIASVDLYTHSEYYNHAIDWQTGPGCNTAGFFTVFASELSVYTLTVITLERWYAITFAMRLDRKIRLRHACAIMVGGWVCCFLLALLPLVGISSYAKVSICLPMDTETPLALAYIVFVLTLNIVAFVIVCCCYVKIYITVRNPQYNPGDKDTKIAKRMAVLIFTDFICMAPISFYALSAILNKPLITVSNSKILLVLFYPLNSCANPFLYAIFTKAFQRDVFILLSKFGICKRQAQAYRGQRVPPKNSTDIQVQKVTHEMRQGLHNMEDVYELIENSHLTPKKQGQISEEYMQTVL

`OCCOc1ccccc1`: the Potency entry in test [1], in [2], in [3], in test [4], in test [5] and in [6] was “inactive” throughout. The Potency result in test [7], in test [8], in test [9] and in test [10] was “inactive” throughout.
For `CC(=O)[O][Hg][c]1ccccc1`, the Potency was 2.41 µM (active) and 3.86 µM (active) and 7.5 µM (active) in test [1]; 1.25 µM (active) and 3.99 µM (active) and 2.75 µM (active) in test [2]; 2.41 µM (active) and 4.33 µM (active) and 5.96 µM (active) in test [3]; 2.71 µM (active) and 4.33 µM (active) and 5.31 µM (active) in test [4]; 2.41 µM (active) and 4.33 µM (active) and 5.31 µM (active) in test [5]; 1.92 µM (active) and 2.43 µM (active) and 6.68 µM (active) in test [7]. Also, the Potency in test [8] was 2.71 µM (active) and 4.86 µM (active) and 9.44 µM (active); in test [10], 2.71 µM (active) and 770 nM (active) and 9.44 µM (active). The Potency result in [6] and in test [9] was “inactive” throughout.
As for `O=P1(N(CCCl)CCCl)NCCCO1` (stereo unspecified), the Potency entry in [1], in [2], in [3], in test [4], in test [5] and in [6] was “inactive” throughout. For the same compound, the Potency result in test [7], in test [8], in test [9] and in test [10] was “inactive” in each case.
On to `O=[N+]([O-])c1ccccc1O`, for which the Potency entry in test [1], in test [2], in test [3], in test [4], in test [5] and in [6] was “inactive” each time. The Potency result in test [7], in [8] and in [9] was “inactive” each time.
With `O=c1[nH]c(=O)n(Cl)c(=O)n1Cl`, the Potency result in test [1], in test [2], in test [3], in test [4], in test [7] and in test [8] was “inactive” each time. For the same compound, the Potency entry in test [9] is “inactive”.
For the compound `Nc1ccc(-c2ccc(N)cc2)cc1`, the Potency entry in test [1], in test [3], in test [4], in [5], in test [7] and in test [10] was “inactive” in each case. Also, the Potency in test [2] is 78.7 µM (active) and 28.1 µM (active); in [6] it was 53.9 µM (active) and inactive and 21.7 µM (active).
In the case of `C1CCC(NC2CCCCC2)CC1`, the Potency result in [1], in [2], in test [3], in [4], in test [5] and in [6] was “inactive” throughout. Also, the Potency result in test [7] and in [10] was “inactive” throughout.
As to `CC(=O)O`, the Potency entry in test [1], in test [3], in test [4] and in test [7] was “inactive” throughout.
Turning to `CCCCCCCCCCCCCCCCn1cc[n+](C)c1`, the Potency in [2] is 81.4 µM (active) and inactive; in test [5], “inactive and 30.9 µM (active) and 27.4 µM (active)”; in test [7] it was “inactive and 61.7 µM (active) and 27.4 µM (active)”. In addition, the Potency result in test [10] was “inactive”.
Take `CCCCCCCCn1cc[n+](C)c1`: the Potency entry in test [2], in test [7] and in test [10] was “inactive” each time.
In the case of `CCCCCCCCCCCCOS(=O)(=O)O`, the Potency entry in [1], in [3], in test [4] and in [7] was “inactive” throughout.
In the case of `CCCn1cc[n+](C)c1`, the Potency entry in test [1], in test [2], in test [3], in [4], in test [7] and in test [10] was “inactive” each time.
Turning to `O=C(O)CCl`, the Potency result in [1], in [2], in test [3], in test [4], in test [7] and in test [8] was “inactive” in each case. For the same compound, the Potency result in test [9] and in [10] was “inactive” each time.
As for `CC(Cl)(Cl)C(=O)O`, the Potency entry in test [1], in test [2], in test [3], in test [4], in [7] and in [10] was “inactive” throughout.
With `CCCCCCCCCCCCn1cc[n+](C)c1`, the Potency entry in test [2] was “inactive”.
As to `CCCCn1cc[n+](C)c1`, the Potency entry in test [1], in test [3], in test [4] and in test [7] was “inactive” throughout.
For the compound `N#CS`, the Potency result in [1], in test [3], in [4] and in test [7] was “inactive” in each case.
In the case of `Oc1cccc2cccnc12`, the Potency in test [1] was 2.74 µM (active) and 2.43 µM (active) and inactive; in [5], 1.38 µM (active) and 770 nM (active) and inactive; in test [7] it was 2.43 µM (active) and inactive.
On to `CCCCCCCCCCCCCC[P+](CCCCCC)(CCCCCC)CCCCCC`, for which the Potency in test [1] was 17.3 µM (active) and 24.5 µM (active); in test [3], 7.73 µM (active) and 9.77 µM (active); in [4], 12.2 µM (active) and 13.8 µM (active); in test [7] it was 21.8 µM (active) and 21.9 µM (active). The Potency result in test [2] and in test [10] was “inactive” each time.
Take `COc1ccccc1N`: the Potency entry in [1], in test [2], in [3], in test [4], in test [7] and in [8] was “inactive” in each case. The Potency entry in [9] was “inactive”.
In the case of `CN(C)[C@@H]1C(=O)C(C(N)=O)=C(O)[C@@]2(O)C(=O)C3=C(O)c4c(O)cccc4[C@@](C)(O)[C@H]3[C@H](O)[C@@H]12`, the Potency result in [1], in [2], in [3], in test [4], in test [7] and in test [10] was “inactive” each time.
Regarding `CC[n+]1ccccc1`, the Potency entry in [1] was “inactive and 30.4 µM (active)”. For the same compound, the Potency entry in test [2], in [3], in [4], in test [7] and in test [10] was “inactive” throughout.
On to `CC[N+](CC)(CC)CC`, for which the Potency result in test [1], in test [3], in test [4], in [5], in [6] and in [7] was “inactive” each time. In addition, the Potency result in test [10] is “inactive”.
Turning to `O=[N+]([O-])O`, the Potency entry in test [1], in test [3], in [4], in test [7] and in [10] was “inactive” throughout.
With `CCCC[n+]1ccccc1`, the Potency result in test [1], in test [2], in [3], in [4], in test [7] and in test [10] was “inactive” each time.
`Nc1ccc(Cl)cc1`: the Potency result in test [2], in test [3], in [4], in test [5], in [6] and in [7] was “inactive” in each case. Moreover, the Potency result in test [10] was “inactive”.
On to `O=C(O)c1ccccc1O`, for which the Potency result in test [1], in [3], in [4], in [5], in test [6] and in test [7] was “inactive” throughout.
In the case of `O=C(O)c1nc(Cl)ccc1Cl`, the Potency result in test [1], in [2], in [3], in test [4], in [7] and in test [10] was “inactive” each time.
